MCF10A rerep: induces DNA re-replication in MCF 10a normal breast cells; MCF 10A DNA re-replication, Hoechst nuclear intensity, 48 h; Potency, µM (series often up to 46.1 µM), hits mostly activators; actives 2.9% (n = 350,000); AID 624296; also: nearly all actives have a fitted effect of over 50% in size
HT1080 IDH1KD tx: kills HT-1080 cells with IDH1 knockdown; HT-1080 IDH1 knockdown viability, ATP luminescence, 48 h; Potency, µM (top dose mostly 46.1 µM), most hits filed as cytotoxic; actives 2% (n = 360,000); AID 686971
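CellTiter-Glo luminescence after 48 h compound exposure at 37 degrees C of IDH1-knockdown HT-1080 cells in 5% FBS RPMI. %Activity scaled between DMSO wells and cell-free media wells, with curves fitted and assigned curve classes.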
SW480 rerep: inducers of DNA re-replication in SW480 colon cancer cells; AID 624297; SW480 DNA re-replication, Hoechst DNA content imaging, 48 h; actives 1.8% (n = 340,000); Potency, µM (doses to about 46.1 µM), most hits filed as activators; also: nearly all actives have a fitted effect of over 55% in size
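DNA re-replication was detected as more nuclei of elevated Hoechst intensity after 48 hr exposure to compound (23 nL pinned per well of 250 cells).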
KB-3-1 tox: kills parental KB-3-1 adenocarcinoma cells. KB-3-1 viability, CellTiter-Glo ATP luminescence, 72 h. Potency, µM (series often up to 46.1 µM), hits mostly cytotoxic. actives 1.4% (n = 400,000). AID 1347075; also: nearly all actives have a fitted effect of over 60% in size
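Cytotoxicity measured as CellTiter-Glo luminescence after 72 h at 37 C. Compound titrations were pinned onto drug-naive KB-3-1 parental adenocarcinoma cells grown in DMEM with 10% FBS, and normalized data fitted to concentration-response curves.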
HT1080-NT tox: kills 2HG-producing HT-1080-NT fibrosarcoma cells; actives 1.6% (n = 360,000); AID 686970; Potency, µM (series often up to 46.1 µM), hits mostly cytotoxic; HT-1080-NT fibrosarcoma viability, CellTiter-Glo ATP luminescence, 48 h;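 also: NT is the 2HG producing partner of a matched IDH1 knockdown line; nearly all actives have a fitted effect of over 55% in size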
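HT-1080-NT; 750 cells/well; 5% FBS RPMI; 48 h compound, 37 degrees C; CellTiter-Glo luminescence; curve fitting and curve-class assignment.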
KB-V1 MDR tox: KB-V1 MDR subline cytotoxicity; KB-V1 MDR cells viability, CellTiter-Glo, 72 h; Potency, µM (series often up to 46.1 µM), most hits filed as cytotoxic; actives 3.4% (n = 400,000); AID 1347076; also: nearly all actives have a fitted effect of over 60% in size
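In this primary screen, KB-V1 cells overexpressing P-gp are incubated with library compounds (lowest to highest concentration) for 72 h at 37 degrees C before a luminescent ATP viability read.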
Large screens that a line does not name were inactive; ! = repeats disagree. This is a sample that favours compounds with a hit; in the whole collection about 8% have one here. Calls follow the shape of the dose curve; as a rule, active = well fitted curve in the direction sought with a large enough effect; inconclusive = small, poorly fitted or top-dose-only effect, or another doubt; inactive = no such curve, though single readings can be large; an effect the other way counts as inactive or inconclusive.

CN(C(=O)COC(=O)c1nc(Cl)c(Cl)c(Cl)c1Cl)C1CCS(=O)(=O)C1 (stereo unspecified)	MCF10A rerep 3.66µM, HT1080 IDH1KD tx 5.8µM, SW480 rerep inconclusive, KB-3-1 tox inconclusive, HT1080-NT tox 16.4µM, KB-V1 MDR tox inconclusive
O=C(N/N=C/c1ccco1)c1cc(-c2ccncc2)nc2ccccc12	MCF10A rerep inconclusive, HT1080 IDH1KD tx inconclusive, SW480 rerep 16µM, KB-3-1 tox inconclusive, HT1080-NT tox inconclusive
FC(F)(F)c1cc(Cc2nc3ccccc3n2C(CCc2ccccc2)c2nc3ccccc3[nH]2)cc(C(F)(F)F)c1 (stereo unspecified)	HT1080 IDH1KD tx inconclusive, HT1080-NT tox 21µM, KB-V1 MDR tox inconclusive (no result: MCF10A rerep, SW480 rerep)
COC(=O)c1ccc(COc2cccc3c2CCN(Cc2cccc(C)c2)C3=O)o1	MCF10A rerep inconclusive, SW480 rerep inconclusive, KB-3-1 tox inconclusive, KB-V1 MDR tox 16µM
CN(C)c1nc(=NCc2cccs2)ss1	MCF10A rerep inconclusive, HT1080 IDH1KD tx inconclusive, SW480 rerep inconclusive, KB-3-1 tox inconclusive, KB-V1 MDR tox inconclusive
CCOc1cccc(/C=N/NC(=O)C2CCCC2)c1O	HT1080 IDH1KD tx inconclusive, SW480 rerep 5.8µM
CC(OC(=O)c1ccc(F)cc1)C(=O)Nc1nc(-c2cccc([N+](=O)[O-])c2)cs1 (stereo unspecified)	KB-V1 MDR tox 21µM
COCCNC(=O)c1c(N)n(/N=C/c2ccc(F)cc2)c2nc3ccccc3nc12	MCF10A rerep 2.6µM, SW480 rerep 5.8µM
CCOc1ccc(CN(C(=O)c2oc3ccccc3c2C)C2CCS(=O)(=O)C2)cc1 (stereo unspecified)	MCF10A rerep inconclusive, HT1080 IDH1KD tx inconclusive, SW480 rerep inconclusive, KB-V1 MDR tox 9.2µM
Cc1cc(C)cc(Nc2cnn(C34CC5CC(CC(CC(=O)O)(C5)C3)C4)c(=O)c2Cl)c1	MCF10A rerep 23.1µM, SW480 rerep inconclusive
Cc1cc(C)n(-c2nc(NC(C)C)nc(NC(C)C)n2)n1	SW480 rerep 2.9µM, KB-V1 MDR tox inconclusive
CCC(=O)Nc1nc(-c2ccc3c(c2)CC(C)N3S(C)(=O)=O)cs1 (stereo unspecified)	KB-3-1 tox inconclusive
CCOC(=O)c1ccc(-c2c(-c3ccccc3OC)sc3cc4c(cc23)OCO4)cc1F	MCF10A rerep inconclusive, HT1080-NT tox inconclusive
COCC1CCCCN1C(=O)c1cc(COc2ccc3ncccc3c2)on1 (stereo unspecified)	KB-3-1 tox inconclusive, KB-V1 MDR tox inconclusive
O=C(NCc1ccc(F)cc1)C1CCN(c2cnccn2)CC1	none
O=C(Nc1nc2ccc(F)cc2s1)C1=COCCO1	HT1080 IDH1KD tx inconclusive, KB-3-1 tox inconclusive, HT1080-NT tox inconclusive, KB-V1 MDR tox 12µM
CCOC(=O)[C@@H]1[C@H]2COc3ccc(Br)cc3[C@@H]2N2C(=O)N(c3ccc(C(F)(F)F)cc3)C(=O)[C@@]12C	KB-3-1 tox inconclusive
CN(c1ccccc1C(=O)Nc1cccc(Cl)c1Cl)S(C)(=O)=O	KB-V1 MDR tox 16µM
Cc1cc(-c2nn(-c3ccccc3F)cc2CN2CCC(O)CC2)c(C)s1	none
O=C(N/N=C/C=C\c1cccc([N+](=O)[O-])c1)c1cccnc1	HT1080 IDH1KD tx inconclusive, HT1080-NT tox inconclusive
O=C(O)CN1C(=O)C=CC1=O	none (no result: MCF10A rerep, SW480 rerep)
CCOc1cc(N2CCOCC2)c(OCC)cc1NC(=O)c1cccc(S(=O)(=O)N2CC(C)OC(C)C2)c1 (stereo unspecified)	none (no result: MCF10A rerep, SW480 rerep)
CCCC1CCC(=NNC(=O)CNc2ccc(OC)cc2)CC1 (stereo unspecified)	SW480 rerep 15µM
CC1CCN(CC(CS(=O)(=O)c2ccc([N+](=O)[O-])cc2)N2CCC(C)CC2)CC1 (stereo unspecified)	MCF10A rerep 1.8µM, SW480 rerep 2.9µM, KB-3-1 tox 5.2µM, KB-V1 MDR tox inconclusive
O=C(Nc1ccc(Cl)c(S(=O)(=O)N2CCOCC2)c1)c1ccc(OCC2CCCO2)cc1 (stereo unspecified)	MCF10A rerep 18.4µM, HT1080 IDH1KD tx 25.9µM, KB-3-1 tox inconclusive, HT1080-NT tox 18.4µM
Nc1ncnc2c1ncn2C1OC(CO)C(O)C1O (stereo unspecified)	none
CCOc1ccccc1N(CC(=O)NC(C)(C)C)C(=O)c1ccc(CN2CCOCC2)o1	MCF10A rerep inconclusive, KB-V1 MDR tox 15µM
CCC1CCC/C1=N\NC(=O)c1cc(C)[nH]n1 (stereo unspecified)	MCF10A rerep 2.9µM, SW480 rerep 16µM
CCN(CC(=O)Nc1ccc(Br)cc1)C(=O)c1nc2nc(C)cc(C)n2n1	none
Cc1ccc(Nc2cc(C)nc(NCc3ccccc3)n2)cc1	MCF10A rerep 18µM, HT1080 IDH1KD tx 18µM, SW480 rerep inconclusive, KB-3-1 tox inconclusive, HT1080-NT tox 21µM, KB-V1 MDR tox 12µM
COC(=O)Cn1c(=NC(=O)c2nc3ccccc3s2)sc2cc(S(N)(=O)=O)ccc21	MCF10A rerep inconclusive, KB-3-1 tox inconclusive
CC1=C(C(=O)OC(C)C)C(c2ccccc2)NC(=S)N1C (stereo unspecified)	HT1080 IDH1KD tx inconclusive, SW480 rerep inconclusive, KB-V1 MDR tox 18.4µM
O=C(Cc1n[nH]c(=O)c2ccccc12)OCC(=O)c1ccc(F)cc1	none
O=C1[C@@H]2Cc3c([nH]c4ccccc34)[C@@H](c3ccccc3)N2C(=O)[C@@H]2Cc3c([nH]c4ccccc34)[C@@H](c3ccccc3)N12	MCF10A rerep inconclusive, SW480 rerep 23.1µM (no result: HT1080 IDH1KD tx, KB-3-1 tox, HT1080-NT tox, KB-V1 MDR tox)
COc1ccc(-c2sc3ccc(OC)cc3c2C#CCCO)cc1	MCF10A rerep inconclusive
CCCCCn1c(N)c(-c2nc3ccccc3s2)c2c([N+](=O)[O-])nn(CC)c(=O)c21	MCF10A rerep 2.9µM, KB-V1 MDR tox 18µM
O=C1CCCc2[nH]c(-c3ccccc3)nc21	none
O=C(Nc1ccc(C(=O)O)cc1)/C(=C\c1ccc(F)cc1)NC(=O)c1ccco1	none
COC(=O)c1c(-c2ccc(OC)cc2)sc2cc3c(cc12)OCO3	MCF10A rerep inconclusive
Cc1noc(C)c1C(=O)OCC(=O)N1CCc2ccccc21	KB-V1 MDR tox inconclusive
N#CCSc1nc2c(c(=O)n1Cc1ccco1)C1(CCCC1)Cc1ccccc1-2	MCF10A rerep 13µM, HT1080 IDH1KD tx inconclusive, KB-V1 MDR tox inconclusive
O=C(Nc1ccccc1)OCc1cc(-c2ccccc2Cl)on1	MCF10A rerep 26µM
COCCNC(=O)c1sc2nc3n(c(=O)c2c1C)CCC3	none (no result: MCF10A rerep, HT1080 IDH1KD tx, SW480 rerep, HT1080-NT tox)

Screens from PubChem BioAssay.
